These results are taken from PubChem BioAssay AID651847 (Broad Institute, 2012).

Structures are written as SMILES. Values joined by “and” are separate entries in the source; they are usually repeats but may differ in a detail not shown here. Equal entries are not always repeated. Results filed as inconclusive are left out. Values without a mark were called inactive. Active and inactive are the calls of the source. The rule behind the calls is not given here.

The test is described as follows: dose response, V. cholerae BH1651, dry powder (AID 651847). The note with it: V. cholerae BH1651 luxOD47E, luciferase light induction, 6 h; at 80 µM (top of the series) unless noted.
In the case of `COc1ccc(CC(=O)NC2CCCC2)cc1`, the activation (light induction) is 12.5%.
Under `CCCCn1nnnc1NCc1ccc(N2CCCC2)cc1` stands -25%; under `CCn1nnnc1NCc1ccc(C(C)C)cc1`, -4.17% and 0%.
For `CS(=O)(=O)c1ccc(CC(=O)NC2CCCC2)cc1`, the activation (light induction) was -25%.
On to `CCn1nnnc1NCc1ccc(N2CCCCC2)cc1`, for which the activation (light induction) was 0% [at 28.5 µM].
On to `CCn1nnnc1NCc1ccc(N2CCCC2)cc1`, for which the activation (light induction) is -12.5%.
For `c1ccc(Cn2nnc(NCc3ccc(N4CCCC4)cc3)n2)cc1`, the activation (light induction) was -50%.
In the case of `CCCn1nnnc1NCc1ccc(C(C)C)cc1`, the activation (light induction) was 50%.
In the case of `CCn1nccc1/N=C/c1ccc(N2CCCC2)cc1`, the activation (light induction) was 0%.
As for `O=C(Cc1ccc(-c2ccccc2)cc1)NC1CCCCC1`, the activation (light induction) is -12.5%.
For `Cn1nnnc1NCc1ccc(N2CCCC2)cc1`, the activation (light induction) was -25%.
Turning to `O=C(Cc1cccc(F)c1)NC1CCCC1`, the activation (light induction) was 0%.
Regarding `c1ccc(-n2nnnc2NCc2ccc(N3CCCC3)cc2)cc1`, the activation (light induction) is 37.5%.
`O=C(Cc1ccc(-c2ccccc2)cc1)NC1CCCC1`: the activation (light induction) was 0%.
Turning to `CCn1nnnc1NCc1cccc(N2CCCC2)c1`, the activation (light induction) is -33.3%.
In the case of `O=C(Cc1ccccc1C(F)(F)F)NC1CCCC1`, the activation (light induction) was 0%.
As for `CCC(CC)NC(=O)Cc1ccc(-c2ccccc2)cc1`, the activation (light induction) was -16.7%.
With `CCc1ccccc1NCc1ccc(N2CCCC2)cc1` the figure was -16.7%; with `CCn1nnc(NCc2ccc(C)cc2)n1`, 16.7%; with `O=C(Cc1ccccc1F)NC1CCCC1`, -12.5%.
For the compound `CC(C)NC(=O)Cc1ccc(-c2ccccc2)cc1`, the activation (light induction) is 25%.
With `CCn1nccc1NCc1ccc(N2CCCC2)cc1`, the activation (light induction) is 12.5%.
With `CCn1nnnc1NCc1cccc(OC)c1` the figure was -25%; with `CC(C)(C)OC(=O)N1CC(NC(=O)Cc2ccc(-c3ccccc3)cc2)C1`, 0%.
On to `O=C(Cc1ccc(-c2ccccc2)cc1)NC1CCOCC1`, for which the activation (light induction) was -12.5%.
Turning to `CC1(NC(=O)Cc2ccc(-c3ccccc3)cc2)COC1`, the activation (light induction) was 0%.
On to `O=C(Cc1ccc(-c2ccccc2)cc1)NC1CC1`, for which the activation (light induction) is 25% (active).
Turning to `O=C(NCc1ccc(-c2ccccc2)cc1)C1CCCC1`, the activation (light induction) is 12.5%.
On to `CCn1nnnc1CCc1ccc(N2CCCC2)cc1`, for which the activation (light induction) is -12.5%.
As to `CCCn1nnnc1NCc1ccc(N2CCCC2)cc1`, the activation (light induction) is -25%.
On to `CCn1nnnc1NCc1ccccc1N1CCCC1`, for which the activation (light induction) was 0%.
Under `Cc1ccccc1CC(=O)NC1CCCC1` stands 12.5%.
`Cc1ccc(Cn2nnnc2NCc2ccc(N3CCCC3)cc2)cc1`: the activation (light induction) was -12.5%.
Under `O=C(Cc1cccc(OC(F)(F)F)c1)NC1CCCC1` stands 0%; under `CCn1nnc(CCc2ccc(N3CCCC3)cc2)n1`, -25%; under `O=C(Cc1ccc(-c2ccccc2)cc1)NC1CCC1`, 0%.
With `CC(C)c1ccc(CNc2nnnn2C)cc1`, the activation (light induction) was 37.5%.
Regarding `CCC(C)NC(=O)Cc1ccc(-c2ccccc2)cc1` (stereo not given), the activation (light induction) was 0%.
As for `c1ccc(Cn2nnnc2NCc2ccc(N3CCCC3)cc2)cc1`, the activation (light induction) is 0%.
For the compound `CCCn1nnnc1NCc1ccccc1Cl`, the activation (light induction) is 25%.
